High-throughput results as filed in PubChem BioAssay.
mHTT-CaM PPI inh = inhibitors of human mutant huntingtin-calmodulin interaction; P42858; AlphaScreen His-mHTT/GST-CaM binding, luminescence; inhibition, % at 15 µM; 190,000 compounds, 3.6% hits;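 also: 0% = both proteins with DMSO and 100% = one protein alone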
Target sequence (P42858 whole entry, looked up, stated change not applied): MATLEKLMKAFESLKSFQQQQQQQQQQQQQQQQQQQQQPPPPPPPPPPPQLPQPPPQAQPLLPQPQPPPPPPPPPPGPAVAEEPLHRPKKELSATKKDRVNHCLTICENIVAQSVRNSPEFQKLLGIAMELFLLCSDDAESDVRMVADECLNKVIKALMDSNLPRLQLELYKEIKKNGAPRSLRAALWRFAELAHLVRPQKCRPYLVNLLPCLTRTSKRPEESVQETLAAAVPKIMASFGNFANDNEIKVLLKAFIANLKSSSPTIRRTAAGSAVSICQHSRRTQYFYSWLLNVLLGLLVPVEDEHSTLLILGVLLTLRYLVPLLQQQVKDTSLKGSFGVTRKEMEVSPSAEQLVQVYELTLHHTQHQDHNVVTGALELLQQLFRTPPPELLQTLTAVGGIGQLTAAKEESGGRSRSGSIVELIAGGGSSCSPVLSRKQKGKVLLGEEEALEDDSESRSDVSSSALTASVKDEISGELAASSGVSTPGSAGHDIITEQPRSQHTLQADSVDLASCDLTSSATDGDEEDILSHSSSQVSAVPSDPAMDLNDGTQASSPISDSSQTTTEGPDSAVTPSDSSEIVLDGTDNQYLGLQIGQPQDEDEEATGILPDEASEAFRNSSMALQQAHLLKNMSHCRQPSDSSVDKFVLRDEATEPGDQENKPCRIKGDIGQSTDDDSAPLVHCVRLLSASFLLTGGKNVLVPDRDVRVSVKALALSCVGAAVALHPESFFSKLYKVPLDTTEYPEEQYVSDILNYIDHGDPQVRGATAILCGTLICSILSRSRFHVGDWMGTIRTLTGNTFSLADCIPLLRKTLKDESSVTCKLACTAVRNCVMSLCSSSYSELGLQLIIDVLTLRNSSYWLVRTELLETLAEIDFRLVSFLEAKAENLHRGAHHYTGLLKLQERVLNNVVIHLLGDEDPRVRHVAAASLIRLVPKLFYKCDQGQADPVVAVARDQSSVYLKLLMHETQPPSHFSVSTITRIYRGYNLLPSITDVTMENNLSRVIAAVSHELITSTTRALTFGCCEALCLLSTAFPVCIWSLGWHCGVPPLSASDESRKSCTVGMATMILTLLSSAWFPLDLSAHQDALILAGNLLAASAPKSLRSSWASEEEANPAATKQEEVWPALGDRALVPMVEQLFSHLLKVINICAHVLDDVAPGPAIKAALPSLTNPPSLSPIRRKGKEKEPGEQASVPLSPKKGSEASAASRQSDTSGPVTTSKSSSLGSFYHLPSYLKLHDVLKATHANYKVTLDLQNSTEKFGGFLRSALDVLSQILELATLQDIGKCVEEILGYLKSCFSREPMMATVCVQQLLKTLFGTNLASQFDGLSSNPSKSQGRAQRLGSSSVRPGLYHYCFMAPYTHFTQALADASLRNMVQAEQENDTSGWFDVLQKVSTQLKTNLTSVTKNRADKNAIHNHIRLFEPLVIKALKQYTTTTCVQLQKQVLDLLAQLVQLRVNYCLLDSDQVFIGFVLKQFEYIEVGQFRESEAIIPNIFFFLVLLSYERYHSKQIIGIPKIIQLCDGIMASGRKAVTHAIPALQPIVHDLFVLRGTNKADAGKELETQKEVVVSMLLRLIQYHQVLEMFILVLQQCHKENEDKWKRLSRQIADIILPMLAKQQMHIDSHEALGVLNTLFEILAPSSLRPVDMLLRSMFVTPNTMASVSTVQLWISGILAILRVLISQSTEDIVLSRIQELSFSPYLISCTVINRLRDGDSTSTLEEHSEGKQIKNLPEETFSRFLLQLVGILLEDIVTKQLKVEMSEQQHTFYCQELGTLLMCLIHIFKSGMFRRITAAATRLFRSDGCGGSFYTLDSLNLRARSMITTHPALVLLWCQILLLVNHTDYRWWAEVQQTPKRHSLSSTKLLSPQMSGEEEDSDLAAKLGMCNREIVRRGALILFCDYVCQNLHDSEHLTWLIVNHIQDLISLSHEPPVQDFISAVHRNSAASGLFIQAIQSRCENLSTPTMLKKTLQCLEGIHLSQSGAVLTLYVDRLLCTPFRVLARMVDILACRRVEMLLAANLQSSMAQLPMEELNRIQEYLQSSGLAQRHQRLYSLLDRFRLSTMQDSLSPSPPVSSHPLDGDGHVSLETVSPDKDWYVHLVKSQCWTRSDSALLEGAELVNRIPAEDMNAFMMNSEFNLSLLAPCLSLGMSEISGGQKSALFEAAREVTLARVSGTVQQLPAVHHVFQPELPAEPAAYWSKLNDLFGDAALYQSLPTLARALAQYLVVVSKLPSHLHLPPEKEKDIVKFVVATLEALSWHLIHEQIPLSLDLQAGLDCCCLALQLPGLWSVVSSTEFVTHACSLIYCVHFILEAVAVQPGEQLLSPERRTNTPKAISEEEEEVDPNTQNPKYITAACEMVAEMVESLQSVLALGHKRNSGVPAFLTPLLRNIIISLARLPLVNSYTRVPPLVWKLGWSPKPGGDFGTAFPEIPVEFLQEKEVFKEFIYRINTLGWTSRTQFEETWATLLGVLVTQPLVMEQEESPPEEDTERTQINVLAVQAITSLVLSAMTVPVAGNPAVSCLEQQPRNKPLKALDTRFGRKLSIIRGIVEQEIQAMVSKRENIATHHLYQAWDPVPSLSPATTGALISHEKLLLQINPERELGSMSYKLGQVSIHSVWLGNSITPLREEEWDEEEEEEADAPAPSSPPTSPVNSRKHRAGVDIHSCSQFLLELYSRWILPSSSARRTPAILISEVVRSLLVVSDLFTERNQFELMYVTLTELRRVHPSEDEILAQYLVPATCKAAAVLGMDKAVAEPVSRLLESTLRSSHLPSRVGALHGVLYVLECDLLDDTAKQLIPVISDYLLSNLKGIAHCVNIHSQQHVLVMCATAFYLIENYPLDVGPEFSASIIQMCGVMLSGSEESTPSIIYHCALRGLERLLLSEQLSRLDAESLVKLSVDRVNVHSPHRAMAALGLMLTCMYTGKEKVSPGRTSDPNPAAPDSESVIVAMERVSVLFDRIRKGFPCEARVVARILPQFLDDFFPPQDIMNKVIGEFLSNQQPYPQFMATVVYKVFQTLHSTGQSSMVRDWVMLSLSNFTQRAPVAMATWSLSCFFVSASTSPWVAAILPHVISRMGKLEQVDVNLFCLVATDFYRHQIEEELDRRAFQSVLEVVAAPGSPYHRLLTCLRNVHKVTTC
Pf apPOL inh = Pf-apPOL DNA polymerase inhibition; 210,000 compounds, 0.25% hits; AID 1794808; inhibition, % at 10 µM; Recombinant Pf-apPOL, molecular beacon fluorescence, 1.5 h
The depositor's hits bear a star. The list is not random: actives were taken first. Their share in the collection is about 3.6%. Rule as the data show it: active = inhibition above about 50%; inactive = the rest.

O=C(CSc1cccc2cccnc12)Nc1nc2ccccc2s1 was read as mHTT-CaM PPI inh 14 and Pf apPOL inh 1.
O=C(Nc1ccc2ncnc(N3CCCCC3)c2c1)c1ccccc1F was read as mHTT-CaM PPI inh 55* and Pf apPOL inh 2.
O=C1Nc2ccc(Cl)cc2/C1=c1\sc2n(c1=O)CN(c1cccc(Br)c1)CN=2 was read as mHTT-CaM PPI inh 52* and Pf apPOL inh -6.
For CS(=O)(=O)Nc1ccc2c(c1)OCO2 the results were mHTT-CaM PPI inh -5.
`COc1cc(/C=C2\C(=O)ON=C2C)ccc1OCc1ccccc1F` gave mHTT-CaM PPI inh 41 and Pf apPOL inh -4.
`Ic1ccc(-c2csc(Nc3ccc4c(c3)OCO4)n2)cc1` gave mHTT-CaM PPI inh 62* and Pf apPOL inh -3.
Screening COc1cc(CN2CCN(Cc3cccc(OC)c3OC)CC2)c([N+](=O)[O-])cc1OC returned mHTT-CaM PPI inh 4 and Pf apPOL inh 0.
CCCC(=O)Nc1c(-c2ccc(C)cc2)nc2cc(C)ccn12 was read as mHTT-CaM PPI inh 15 and Pf apPOL inh 1.
COc1ccc(NC(=O)N2CCC(c3nc4ccncc4n3CC(C)C)C2)cc1Cl (stereo not drawn) was read as mHTT-CaM PPI inh 9 and Pf apPOL inh 1.
For Cc1c(NC(=O)Cn2nc(C(F)(F)F)cc2C2CC2)c(=O)n(-c2ccccc2)n1C the results were mHTT-CaM PPI inh 0 and Pf apPOL inh -12.
COc1cc2c(cc1OC)C(c1cccc(Cl)c1Cl)CC(=O)N2 (stereo not drawn) was read as mHTT-CaM PPI inh 9 and Pf apPOL inh -5.
`Cc1ccsc1C=C1Oc2c(ccc(O)c2CN(C)C)C1=O` gave mHTT-CaM PPI inh 8 and Pf apPOL inh -7.
COc1ccccc1NC(=O)O[C@@H]1C[C@H]2C[C@@H]1[C@H]1CCCCN1[C@H]2Cc1ccccc1 was read as mHTT-CaM PPI inh 11 and Pf apPOL inh -3.
OC(C#CC(O)(c1ccccc1)c1ccccc1)(c1ccccc1)c1ccccc1 was read as Pf apPOL inh -12.
CC(=O)Nc1ccc(-c2noc(C3CCCN(C(=O)c4cc(C)cc(C)c4)C3)n2)cc1 (stereo not drawn) was read as mHTT-CaM PPI inh 5 and Pf apPOL inh -2.
`Cn1ccnc1C(O)c1cc(C(C)(C)C)c(O)c(C(C)(C)C)c1` (stereo not drawn) gave mHTT-CaM PPI inh 18 and Pf apPOL inh -7.
`O=C(NC(c1cccc(F)c1)c1ccc2cccnc2c1O)c1ccccc1` (stereo not drawn) gave mHTT-CaM PPI inh 100* and Pf apPOL inh -4.
`CC(=O)Nc1cccc(NC(=O)c2ccccc2[N+](=O)[O-])c1` gave mHTT-CaM PPI inh 0 and Pf apPOL inh -10.
`COc1ccccc1NC(=O)N1CCCC1c1cccc(C)c1` (stereo not drawn) gave mHTT-CaM PPI inh -8 and Pf apPOL inh 0.
For O=C(NCCc1c[nH]c2ccccc12)C(=O)NCCc1c[nH]c2ccccc12 the results were mHTT-CaM PPI inh 1 and Pf apPOL inh 4.
O=c1c(C=NCc2ccco2)c(C(F)(F)F)[nH]n1-c1ccc([N+](=O)[O-])cc1 was read as mHTT-CaM PPI inh 12 and Pf apPOL inh 0.
`Cc1ccc(NC(=O)C2CCCN(c3cnn(C)c(=O)c3)C2)cc1C` (stereo not drawn) gave mHTT-CaM PPI inh 1 and Pf apPOL inh -3.
CCOC(=O)c1cnc2nc(C)ccc2c1Nc1cc(F)ccc1Cl was read as mHTT-CaM PPI inh 42 and Pf apPOL inh 0.
Screening Cc1nc2c(-c3ccc(Cl)cc3)c[nH]n2c(=O)c1Cl returned mHTT-CaM PPI inh 10 and Pf apPOL inh -1.
For C=CCN1C(=O)C2(C(C#N)=C(N)OC3=C2C(=O)CC(C)(C)C3)c2ccccc21 (stereo not drawn) the results were mHTT-CaM PPI inh 5 and Pf apPOL inh 6.
`O=C(Nc1ccc(-c2ccc(=O)[nH]n2)cc1)c1ccc(-n2cccn2)nn1` gave mHTT-CaM PPI inh -14 and Pf apPOL inh 2.
For CC(C)c1ccc(S(=O)(=O)N2CCN(C)c3ccccc32)cc1 the results were mHTT-CaM PPI inh 41 and Pf apPOL inh 2.
`CS(=O)(=O)c1ccc2nc(NC(=O)c3sc4ccccc4c3Cl)sc2c1` gave mHTT-CaM PPI inh -2 and Pf apPOL inh 5.
For CC(=O)NC(c1ccc(C)cc1)c1ccc2cccnc2c1O (stereo not drawn) the results were mHTT-CaM PPI inh 100* and Pf apPOL inh -1.
O=C(Nc1ccc(F)c(F)c1)C1CCN(c2ccncc2)CC1 was read as mHTT-CaM PPI inh -10 and Pf apPOL inh 0.
Screening CCOc1ccccc1NC(=O)c1c(NCc2cc(OC)ccc2OC)sc2c1CCC2 returned mHTT-CaM PPI inh 16 and Pf apPOL inh -19.
Screening CCOC(=O)CCSCC(=O)N1N=C(c2cccs2)CC1c1ccc(C)cc1 (stereo not drawn) returned mHTT-CaM PPI inh 52* and Pf apPOL inh 1.
For CCN(CC)c1ccc(NS(=O)(=O)c2cccc3nsnc23)c(C)c1 the results were mHTT-CaM PPI inh 54* and Pf apPOL inh -4.
O=[N+]([O-])c1cc(C=Nc2cc(Cl)ccc2O)ccc1Cl was read as mHTT-CaM PPI inh 64* and Pf apPOL inh -1.
COc1ccc(C(Nc2ccccn2)c2ccc3ccc(C)nc3c2O)cc1 (stereo not drawn) was read as mHTT-CaM PPI inh 72* and Pf apPOL inh -1.
